40 compounds from PubChem BioAssay (NCATS) can be followed below.

Inconclusive results are not listed. The source made the active and inactive calls. Calls follow the shape of the dose curve; as a rule, active = well fitted inhibition curve with a large enough effect; inconclusive = small, poorly fitted or top-dose-only effect; inactive = no such curve, though single readings can be large or run the other way.
Potency is read from the fitted curve at half-maximal effect.

This experiment is described as follows: BET inhibitor-based combinations targeting novel dependencies in MECOM-rearranged (r) AML: UCSD-AML1 cell line (AID 2202235). Also: nearly all actives have a fitted effect of over 40% in size.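 As to viability (% of control): plate controls were DMSO vehicle wells for no effect and blank wells for full effect.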 The note with it: UCSD-AML1 AML cells viability, CellTiter-Glo, 48 h; series mostly up to 46 µM; viability (% of control): at the top concentration. From the text: Ecotropic viral insertion site 1 (EVI1) is located on chromosome 3q26.2 as part of the MECOM (MDS and EVI1 complex) locus. Under normal hematopoiesis, EVI1 is a regulator of hematopoietic stem cell maintenance and self-renewal and EVI1 levels decrease as the cells differentiate. In approximately 5-10% of de novo acute myeloid leukemia (AML) EVI1 is aberrantly expressed, including Chromosomal inv(3)(q21;q26.2) or t(3;3)(q21;q26.2) alterations (MECOM-r) that account for about 50% of AML with EVI1 overexpression 31. AMLs with high levels of EVI1 have a poor prognosis and an overall survival time averaging between 10-14 months. EVI1 overexpression confers resistance in leukemia cells, highlighting the need to develop new targeted therapies for EVI1 overexpressing AMLs. Here, we performed an unbiased chemical drug screening by evaluating the single agent activity of a collection of 2,480 oncology-focused, approved and investigational drugs (NCATS Mechanism Interrogation Plates, MIPE v5.0) against a panel of seven AML cell lines. These included four MECOM-r cell-lines (AML-191, AML-194, UCSD-AML1 and HNT-34) and three non-MECOM-r AMLs (MV4-11, OCI-AML3 and SET-2). Exploiting the mechanistic redundancy built in the library, we identified target-level sensitivities in MECOM-r AML cells and relative activity as compared to other AML subtypes.
A collection of 2480 mechanistically annotated dugs (MIPE v5.0) was used to screen four 3q26.2 rearranged AML cell lines and three non-3q26.2 rearranged AML cell lines. This library purposely exploits redundancy by including multiple inhibitors of key onco-targets, while simultaneously encompassing mechanistic diversity, targeting more than 800 distinct mechanisms of action. Briefly, cells were seeded in 5 uL of growth media using a Multidrop Combi dispenser into 1536 well white polystyrene tissue culture treated plates (Corning) at a density of 500cells/well. For each cell-line, for each of the 2480 drugs in MIPE v5.0 library, an 11-point dose curve was generated via a 1536 pin-tool. Plates were incubated for 48 hr at standard incubator conditions, covered by a stainless steel gasketed lid to prevent evaporation. Cell viability was determined by luminescence based, Cell Titer Glo assay (Promega). In detail, 3 uL of Cell Titer Glo were added to each well and plates were incubated at room temperature for 15 min with a stainless-steel lid in place. Luminescence readings were taken using a Viewlux (PerkinElmer) with a 2 s exposure time per plate. Compound dose-response curves were normalized to DMSO and empty well controls on each plate. Quantitative drug activity data from dose-response curves was determined utilizing area Under the Curve (AUC) and Z-transformed AUC (Z-AUC, a mean-centering transformation applied to each individual cell-line screened).
On the technique in general: ATP-based viability assays read luminescence as a measure of living cells.
Take `CC(C)(C)c1cc(C=C(C#N)C#N)cc(Br)c1O`: the Potency is 33.2 µM (active).
`COC(=O)[C@@]12OC[C@]34[C@H]([C@@H](O)[C@@H]1O)[C@@]1(C)CC(=O)C(O)=C(C)[C@@H]1C[C@H]3OC(=O)[C@H](OC(=O)/C=C(\C)C(C)C)[C@@H]24`: the Potency is 0.0033 µM (active).
In the case of `CCN1CCN(C(=O)Cc2ccc(Nc3ncc(F)c(Nc4ccc(C(=O)Nc5ccccc5Cl)cc4)n3)cc2)CC1`, the Potency was 3.72 µM (active).
Same read-out and setting: the result for `COc1cccc2c1C(=O)c1c(O)c3c(c(O)c1C2=O)C[C@@](O)(C(=O)CO)CC3OC1CC(N2CCOC(OC)C2)C(O)C(C)O1` (stereo not given in full) reads 0.0047 µM (active).
With `COC(=O)[C@@H](N)CCCN=C(N)N[N+](=O)[O-]`, the “viability (% of control)” value was 92.2% (inactive).
On to `Cc1[nH]ncc1-c1cc2nc([C@@H]3CC4CCN3CC4)[nH]c(=O)c2s1`, for which the Potency was 9.34 µM (active).
Consider `Cn1cc(C2=C(c3cn(C4CCN(Cc5ccccn5)CC4)c4ccccc34)C(=O)NC2=O)c2ccccc21`, for which the “viability (% of control)” value is 112% (inactive).
`C[C@]12CC[C@H]3[C@@H](CC[C@@]45O[C@@H]4C(O)=C(C#N)C[C@]35C)[C@@H]1CC[C@@H]2O`: the “viability (% of control)” value is 117% (inactive).
With `CN[C@@H]1C[C@H]2O[C@@](C)([C@@H]1OC)n1c3ccccc3c3c4c(c5c6ccccc6n2c5c31)C(=O)NC4`, the Potency is 0.0661 µM (active).
Regarding `C[C@]12Cc3cn[nH]c3C[C@@H]1CC[C@@H]1[C@@H]2CC[C@@]2(C)[C@H]1CC[C@]2(C)O`, the “viability (% of control)” value is 84.7% (inactive).
`Cc1cc(SCc2sc(-c3ccc(C(F)(F)F)c(F)c3)nc2C)ccc1OCC(=O)O`: the “viability (% of control)” value is 101% (inactive).
With `O=C(CBr)N1CC([N+](=O)[O-])([N+](=O)[O-])C1`, the “viability (% of control)” value was 118% [at 92.2 µM] (inactive).
Same read-out and setting: the result for `O=c1[nH]c2ccccc2n1CCCN1CCC(n2c(=O)[nH]c3cc(Cl)ccc32)CC1` reads 119% (inactive).
Still for that read-out and setting: in the case of `CC1=C2C[C@H]3[C@@H](CC=C4C[C@@H](O)CC[C@@]43C)[C@@H]2CC[C@]12O[C@@H]1C[C@H](C)CN[C@H]1[C@H]2C` it was 107% (inactive).
In the case of `COC(=O)[C@]12CCC(C)(C)C[C@H]1[C@H]1C(=O)C=C3[C@@]4(C)C=C(C#N)C(=O)C(C)(C)[C@@H]4CC[C@@]3(C)[C@]1(C)CC2`, the Potency was 1.48 µM (active).
Turning to `C=C1C[C@@H]2[C@H](CC[C@]3(C)C(=O)CC[C@@H]23)[C@@]2(C)C=CC(=O)C=C12`, the “viability (% of control)” value was 86.7% (inactive).
Consider `CCNC(=O)C[C@@H]1N=C(c2ccc(Cl)cc2)c2cc(OC)ccc2-n2c(C)nnc21`, for which the Potency is 0.833 µM (active).
Turning to `O=C(O)C(=O)c1cn(Cc2ccccc2)c2ccc(-c3ccc(OC(F)(F)F)cc3)cc12`, the “viability (% of control)” value was 113% (inactive).
As to `CN(C)c1cc2c(cc1Sc1nc3c(N)nccc3n1CCNCC(C)(C)C)OCO2`, the Potency is 1.32 µM (active).
Regarding `C[C@@H](C1CC[C@@]2(O)C3=CC(=O)[C@@H]4C[C@@H](O)[C@@H](O)C[C@]4(C)[C@H]3CC[C@]12C)[C@H](O)CCC(C)(C)O` (stereo not given in full), the “viability (% of control)” value is 105% (inactive).
Regarding `COc1ccc(C(=O)c2c(C)n(CCN3CCOCC3)c3ccccc23)cc1`, the Potency is 1.86 µM (active).
Regarding `CCOC(=O)c1c(C(C#N)=CN)c2ccc(Cl)c(Cl)c2n1C`, the “viability (% of control)” value is 105% (inactive).
Consider `O=C(O)c1nn(Cc2ccc(Cl)cc2Cl)c2ccccc12`, for which the “viability (% of control)” value is 106% (inactive).
The same measure, in the same setting: in the case of `CC(O)(CS(=O)(=O)c1ccc(F)cc1)C(=O)Nc1ccc(C#N)c(C(F)(F)F)c1` (stereo not given) it was 108% (inactive); in that of `COC12C(COC(N)=O)C3=C(C(=O)C(C)=C(N)C3=O)N1CC1C2N1C` (stereo not given), 110% (inactive).
For `C[C@]12CC[C@@H]3[C@@H](CCC4=CC(=O)CC[C@@H]43)[C@@H]1CC[C@@H]2OC(=O)CCc1ccccc1`, the “viability (% of control)” value was 115% (inactive).
In the case of `CN1C(=O)[C@@H](NC(=O)[C@H](CCC(F)(F)F)[C@H](CCC(F)(F)F)C(N)=O)N=C(c2ccccc2)c2ccccc21`, the “viability (% of control)” value was 106% (inactive).
For `CC(=O)OC[C@H]1O[C@@H]([S-])[C@H](OC(C)=O)[C@@H](OC(C)=O)[C@@H]1OC(C)=O.CC[PH+](CC)CC.[Au]`, the Potency is 0.934 µM (active).
Take `COC[C@H]1OC(=O)c2coc3c2[C@@]1(C)C1=C(C3=O)[C@@H]2CC[C@H](O)[C@@]2(C)C[C@H]1OC(C)=O`: the Potency was 1.66 µM (active).
Take `O=C(O)CNC(=O)C1C(=O)N(C2CCCCC2)C(=O)N(C2CCCCC2)C1=O`: the “viability (% of control)” value is 104% (inactive).
`C[C@@H]1O[C@@H](O[C@@H]2C=C3CC[C@@H]4[C@H](CC[C@]5(C)[C@@H](c6ccc(=O)oc6)CC[C@]45O)[C@@]3(C)CC2)[C@H](O)[C@H](O)[C@H]1O`: the Potency was 0.0186 µM (active).
Still for that read-out and setting: in the case of `C/C=C(/C)C(=O)O[C@H]1C(C)=C2[C@H]([C@@H]1OC(=O)CCCCCCC)[C@@](C)(OC(C)=O)C[C@H](OC(=O)CCC)[C@@]1(O)[C@H]2OC(=O)[C@@]1(C)O` it was 0.132 µM (active); in that of `C[C@@H]1CC[C@@]2(OC1)O[C@H]1C[C@H]3[C@@H]4CC=C5C[C@@H](O[C@@H]6O[C@H](CO)[C@@H](O[C@@H]7O[C@@H](C)[C@H](O)[C@@H](O)[C@H]7O)[C@H](O)[C@H]6O[C@@H]6O[C@@H](C)[C@H](O)[C@@H](O)[C@H]6O)CC[C@]5(C)[C@H]4CC[C@]3(C)[C@H]1[C@@H]2C`, 8.33 µM (active).
Regarding `COc1cc2cc(c1Cl)N(C)C(=O)C[C@H](OC(=O)C(C)C)[C@]1(C)O[C@@H]1[C@H](C)[C@@H]1C[C@@](O)(NC(=O)O1)[C@H](OC)/C=C/C=C(\C)C2`, the “viability (% of control)” value was 15.6% (inactive).
On the same count and under the same terms, the result for `CCN(CC)C(=O)c1ccc(C2=CC3(CCNCC3)Oc3cccc(O)c32)cc1` reads 107% (inactive).
Take `CN1C(=O)COc2c(C(=O)NC3CN4CCC3CC4)cc(Cl)cc21` (stereo not given): the “viability (% of control)” value is 105% (inactive).
On the same count and under the same terms, the result for `O=C(Oc1ccc([N+](=O)[O-])cc1)N1CCC(C(O)(c2ccc3c(c2)OCO3)c2ccc3c(c2)OCO3)CC1` reads 112% (inactive); that for `CCCN1CCO[C@@H]2c3cc(O)ccc3OC[C@H]21`, 103% (inactive).
For `CO[C@H]1CCC(O[C@H]2C[C@H]([C@]3(C)CC[C@]4(C[C@H](O)[C@@H](C)[C@@H]([C@@H](C)/C=C(\C)C(=O)[C@H](C)C[C@H](C)C(=O)O)O4)O3)O[C@]3(O[C@@H]([C@H]4O[C@@](O)(CO)[C@H](C)C[C@@H]4C)C[C@@H]3C)[C@@H]2C)O[C@@H]1C` (stereo not given in full), the Potency is 2.63 µM (active).
Regarding `COCC1(CO)C(=O)C2CCN1CC2` (stereo not given), the Potency was 5.25 µM (active).
